According to PubChem BioAssay AID1421 (Emory University Molecular Libraries Screening Center, 2008):
Hit rate of the full screen: of about 1,300 compounds, about 140 (11%) were called active. How the calls were made is not given here. A selection follows. Results with a measured potency or affinity are listed apart.

Each compound was assayed against Prostaglandin E2 receptor EP2 subtype (Homo sapiens) (UniProt P43116) (assay: EP2 receptor modulators, dose response, cell-based, human EP2, PGE2 EC50 shift (AID 1421)). Details: EP2-expressing cells, PGE2 EC50 shift by compound; at 20 µM.
Prostaglandin E2 receptor EP2 subtype (Homo sapiens), sequence (P43116 whole entry, looked up): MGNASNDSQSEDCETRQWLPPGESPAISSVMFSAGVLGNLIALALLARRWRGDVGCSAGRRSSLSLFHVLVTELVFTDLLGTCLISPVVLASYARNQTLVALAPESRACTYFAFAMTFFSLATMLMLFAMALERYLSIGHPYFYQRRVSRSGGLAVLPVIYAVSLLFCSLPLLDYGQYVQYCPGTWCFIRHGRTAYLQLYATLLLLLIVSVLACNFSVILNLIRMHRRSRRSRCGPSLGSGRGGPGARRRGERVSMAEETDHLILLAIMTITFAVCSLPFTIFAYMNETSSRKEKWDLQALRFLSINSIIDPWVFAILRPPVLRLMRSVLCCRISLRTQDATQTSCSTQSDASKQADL

PGE2 EC50 with compound, inactive:
Cc1ccc(S(=O)(=O)Nc2ccc(Cl)cc2C(=O)c2ccc(F)cc2)cc1 1000 pM
O=C(/C(=C/O)N=Nc1ccccc1)c1ccc(Cl)cc1 7050 pM
Cc1ccc(S(=O)(=O)NCC(=O)N(c2ccccc2)C(C(=O)NCc2ccccc2)c2ccco2)cc1 (stereo unspecified) 620 pM
O=C(c1ccco1)N(CCC(c1ccccc1)c1ccco1)Cc1ccc(F)cc1 (stereo unspecified) 840 pM
CCOC(=O)CC(=O)CSc1ncnc2c1oc1ccccc12 2960 pM
N#CCCSc1ncnc2c1oc1ccccc12 2480 pM
Cc1cc(=O)oc(C)c1C(=O)OC(C(=O)c1ccccc1)c1ccccc1 (stereo unspecified) 260 pM
Cc1noc(C)c1COC(=O)C(c1ccccc1)c1ccccc1 310 pM
COc1ccc2cc(CN(Cc3ccco3)C(c3nnnn3C3CCCCC3)C(C)C)c(=O)[nH]c2c1 (stereo unspecified) 820 pM
COc1ccc2cc3c(N)nn(C(=O)C4CCC(C(C)(C)C)CC4)c3nc2c1 (stereo unspecified) 340 pM
CCc1nnc2n1N=C(c1ccc(-c3cc(Cl)ccc3Cl)o1)CS2 420 pM
CCOC(=O)c1c(C=O)c(C)n(Cc2ccccc2Cl)c1C 460 pM
CCOC(=O)c1c(C=O)c(C)n(Cc2ccc(C)cc2)c1C 360 pM
Cc1cccc(NC(=O)CSc2ncnc3c2oc2ccccc23)c1 8270 pM
Cc1nc(SCCC(=O)O)c2ccccc2n1 15100 pM
COc1cc(/C=C/c2ccc3cccc([N+](=O)[O-])c3n2)ccc1OCC(=O)O 4660 pM
COC(=O)C1C(c2ccccc2)C(C(=O)OCc2ccco2)C1c1ccccc1 (stereo unspecified) 380 pM
Fc1ccc(Sc2nc(-c3ccccc3)nnc2C(F)(F)F)cc1 1160 pM
CSc1nc(Oc2ccc(F)cc2)c2ccccc2n1 420 pM
Cc1ccc(S(=O)(=O)c2c(C)cc(C)nc2N2CCCCC2)cc1 310 pM
CC1=C/C(=C(/c2ccc(O)c(C)c2)c2ccccc2C(=O)O)C=CC1=O 750 pM
CCOC(=O)c1c(CC(C)C)csc1N 390 pM
Cc1cc(Br)c2nc3c(c(C(=O)O)c2c1)CCCCC3 11900 pM
CCOc1ccccc1C(=O)Nc1ccccc1-c1ccccc1 200 pM
O=C(N/N=C/c1ccc[nH]1)c1ccccc1OCc1ccccc1Cl 270 pM
CS(=O)(=O)N(Cc1ccccc1)c1ccccc1C(=O)Nc1ccccc1C(=O)NCc1ccco1 56600 pM
O=C(O)NCc1ccccc1 (tested in a mixture with another compound) 490 pM
CCc1cc2cc(C)cc(C)c2nc1SCC(=O)N1CCCC1 430 pM
CCOC(=O)Cn1c(=S)[nH]c2c(oc3ccc(Cl)cc32)c1=O 6720 pM
CCOc1ccc(OCC)c(NC(=O)CN2CCN(c3ccc(C)cc3C)CC2)c1 770 pM
C=CCCC1(C)C(=O)N(c2ccccc2)c2ccccc21 (stereo unspecified) 410 pM
CC1Cc2ccccc2N1CC(=O)NC(c1ccccc1)c1ccccc1 (stereo unspecified) 520 pM
CCOc1cccc(CNc2ccc(O)cc2)c1OCc1ccc(Cl)cc1 780 pM
Cc1cc(C)n(CCOc2ccc(Cl)cc2Cl)n1 340 pM
COC(=O)c1ccccc1NC(=O)C(C)Oc1ccccc1 (stereo unspecified) 810 pM
c1ccc(Cc2nc3ccccc3n2Cc2ccccc2)cc1 310 pM
Cc1cccc(OCc2n[nH]c(=S)n2Cc2ccccc2)c1 470 pM
COc1ccc(C(=O)O)cc1NC(=S)NC(=O)c1ccc(-c2ccc(Cl)cc2)o1 462000 pM
COCCn1c(SCC(=O)NCCc2ccccc2)nnc1-c1ccco1 680 pM
CC(C)n1c2ccccc2c2nnc(SCC(=O)Nc3ccccc3C(=O)O)nc21 1630 pM
COc1ccc(C(=O)Nc2cc(C)nn2-c2nc3ccccc3[nH]2)c(OC)c1 240 pM
Cc1cc(C)n(-c2cc(-c3ccccc3)nc(C)n2)n1 220 pM
Cc1oc(-c2ccccc2)cc1C(=O)Nc1cccc(/C=C\C(=O)O)c1
c1cncc(-c2nc(N3CCOCC3)c3c4c(sc3n2)CCC4)c1 720 pM
Cc1ccc(C2CC(c3cccs3)=NN2C(=O)c2ccc(Br)o2)cc1 (stereo unspecified) 310 pM
Cc1ccc(Cl)cc1NC(=S)N(Cc1ccco1)C(C)c1cccs1 (stereo unspecified) 260 pM
Cc1ccccc1NC(=S)N(Cc1ccco1)C(C)c1cccs1 (stereo unspecified) 400 pM
O=C(NCc1ccco1)c1ccc(=O)[nH]n1 480 pM
C/C(CCc1oc2ccccc2c1-c1ccc(C)o1)=N/O 470 pM
Cc1ccc(-c2cc3nn(-c4ccccc4)c(N)c3c(=O)o2)cc1 1290 pM
Cc1ccc(N=Nc2c(N)[nH]n3c(=O)c4c(nc23)CCCC4)cc1 3420 pM
O=C(O)COc1ccc2occ(C(=O)c3ccccc3)c2c1 370 pM
CCOc1nc(C)cc(C)c1S(=O)(=O)c1ccc(Cl)cc1 210 pM
CC(/C=C1\SC(=S)N(C(C(=O)O)C(C)C)C1=O)=C\c1ccccc1 (stereo unspecified) 1950 pM
COc1ccccc1CNC(=O)C1(c2ccc(Cl)cc2)CC1 430 pM
CCCCc1nc(N2CCOCC2)c(C#N)c2c1CCCC2 370 pM
CCC(=O)N1CCN(c2nc(-c3ccccc3)c3c(c2C#N)CCCC3)CC1 310 pM
CCOc1ccc(OCC)c(NC(=O)CN2CCN(c3cc(C)ccc3C)CC2)c1 450 pM
Cc1occc1-c1nnc(SCC(=O)Nc2ccccc2N2CCCCC2)n1C 1170 pM
O=C(Cc1c(F)cccc1Cl)Nc1ccccc1N1CCCCC1 530 pM
O=C(CNCc1ccccc1Cl)Nc1ccccc1N1CCCCC1 810 pM
CC(C)(C)N(Cc1ccccc1)C(=O)c1ccc(Br)o1 510 pM
COC(=O)NC1(C(F)(F)F)C(=O)NC(C)=C1C(=O)OC (stereo unspecified) 720 pM
CCOC(=O)N1CCC(=C2c3ccc(Cl)cc3CCc3cccnc32)CC1 380 pM
CCOC(=O)C1=C(C)N(C)C(C)=C(C(=O)OCC)C1c1ccccc1 510 pM
CC1CCN(c2nc(-c3ccncc3)nc3ccccc23)CC1 520 pM
Cc1nnc(SCC(=O)N2c3ccccc3C(C)(c3ccccc3)CC2(C)C)s1 (stereo unspecified) 370 pM
O=C(c1ccc(Cl)cc1)c1oc2ccccc2c1CS(=O)c1ccc(Cl)cc1 (stereo unspecified) 250 pM
O=C(COc1cccc2ccccc12)N1c2ccccc2CCc2ccccc21 350 pM
Clc1ccc(Cl)c(-c2ccc(/C=N/c3ncn[nH]3)o2)c1 2610 pM
COc1ccccc1N(C(=O)NCc1ccccc1)C1=NCC(C)S1 (stereo unspecified) 210 pM
CCn1c2ccc(OC)cc2c2nc3ccccc3nc21 850 pM
O=c1cc(N2CCCCC2)c(-c2ccccc2)nn1Cc1ccccc1Cl 400 pM
CC1=CC2C(C(C)C)CCC(C)(O)C2CC1 (stereo unspecified) 830 pM
O=C(NCc1ccco1)C(c1cccs1)N(C(=O)Cc1cccs1)c1ccccc1 (stereo unspecified) 440 pM
COc1ccc(CCN(Cc2nc(-c3ccccc3)no2)Cc2nc(-c3ccccc3)no2)cc1OC 490 pM
c1ccc(-c2noc(-c3cccc4ccccc34)n2)cc1 520 pM
COc1cc(-c2noc(-c3cccc(Cl)c3)n2)cc(OC)c1OC 470 pM
c1ccc(-c2noc(-c3ccccc3-c3ccccc3)n2)cc1 500 pM
COc1ccc(-c2noc(-c3ccccc3-c3ccccc3)n2)cc1OC 170 pM
Cc1ccc(-c2csc3ncnc(N4CCc5ccccc5C4)c23)cc1 420 pM
Cc1ccc(-c2nn3c(C)nnc3s2)cc1NCc1c(F)cccc1Cl 970 pM
CC(C)Sc1nc2sc3c(c2c2nnc(SCC(=O)NCc4ccco4)n12)CCCC3 830 pM
Cc1sc2ncnc(Sc3ccccc3C(=O)O)c2c1C 3010 pM
COc1cccc(-c2nc(N3CC(C)CC(C)C3)c3ccccc3n2)c1O (stereo unspecified) 130 pM
CCSc1nc2c(c(=O)[nH]c(=O)n2C)n1Cc1ccc(Cl)cc1 830 pM
CCOc1cccc(CNc2ccc(O)cc2)c1OCc1ccccc1Cl 800 pM
C=CCOc1ccccc1CNc1cccc(F)c1 370 pM
Cc1cc(SC(C)C(=O)O)nc2ccccc12 (stereo unspecified) 1160 pM
O=C(CSc1ncnc2c1oc1ccccc12)Nc1ccccc1F 1240 pM
O=[N+]([O-])c1ccc(Cl)c2c1C1C=CCC1C(c1ccccn1)N2 (stereo unspecified) 530 pM
CC(=O)N(c1cccc(Br)c1)C1C=CS(=O)(=O)C1 (stereo unspecified) 920 pM
Cc1nnc(SCC(=O)NC2CCCCC2)n1C1CCCCC1 890 pM
CC(NC(c1ccccc1)c1ccccc1)C(=O)N1CCCc2ccccc21 (stereo unspecified) 360 pM
Cc1ccc(C(=O)O)cc1NC(=S)NC(=O)c1ccc(-c2ccccc2)cc1 1300 pM
O=C(COc1ccccc1)Nc1cc(C(F)(F)F)ccc1N1CCCC1 310 pM
